GLP1R inv ag = GLP-1 receptor (human) inverse agonism. P43220. HEK293 GLP-1R CRE-luciferase, luminescence, 24 h; GLP-1R form is constitutively active. Potency, µM (top dose mostly 38.3 µM), without a hit: top-dose activity change, negative = inhibition, usual class: inhibitors. 410,000 compounds, 1.6% hits. AID 624417; also: potency is read from the fitted curve at half-maximal effect; % is scaled to controls: 0 for no effect and ±100 for the full control effect; nearly all actives have a fitted effect of over 55% in size
Target sequence (P43220 whole entry, looked up): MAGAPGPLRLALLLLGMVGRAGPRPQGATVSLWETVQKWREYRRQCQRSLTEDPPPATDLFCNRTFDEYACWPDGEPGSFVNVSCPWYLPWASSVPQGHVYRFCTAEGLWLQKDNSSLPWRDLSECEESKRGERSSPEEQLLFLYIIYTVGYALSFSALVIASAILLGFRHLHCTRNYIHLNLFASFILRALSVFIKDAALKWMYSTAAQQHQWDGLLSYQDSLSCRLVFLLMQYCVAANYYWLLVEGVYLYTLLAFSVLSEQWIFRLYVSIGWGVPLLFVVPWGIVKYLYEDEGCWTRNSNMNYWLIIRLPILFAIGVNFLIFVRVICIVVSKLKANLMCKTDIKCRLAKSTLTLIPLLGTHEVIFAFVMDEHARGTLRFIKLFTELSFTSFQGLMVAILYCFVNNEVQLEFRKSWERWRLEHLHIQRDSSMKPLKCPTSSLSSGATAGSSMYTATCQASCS
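Seeding at 200 cells/uL, 12 h culture, 24 hr compound treatment, then luciferase reagent and a luminescence read; cells are HEK293 stably expressing a constitutively active GLP-1R plus cAMP-responsive luciferase.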
CCT modulator = modulators of cytosolic chaperonin (CCT/TRiC) activity. purified chaperonin ATPase assay, HTRF ADP detection, 30 min. activity change, % (no concentration beside the values), hits read low. 360,000 compounds, 0.3% hits. AID 651819; in the data active = activity change below about -30%; also: % is scaled to controls: 0 for no effect and ±100 for the full control effect
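TRiC (40 or 20 nM final, by batch activity) in 30 mM Tris pH 7.4, 100 mM KCl, 5 mM MgCl2, 1 mM DTT was treated with compound at 76 uM single dose, then 10 uM ATP, 30 min at 37 °C. ADP was read by HTRF Transcreener.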
GLP1R cytotox = cytotoxicity counter-screen for GLP-1 receptor inverse agonists; HEK293 cAMP-luciferase reporter cells, luminescence, 24 h; Potency, µM (titrated, usually from 38.3 µM), without a hit: top-dose activity change, negative = inhibition, hits mostly inhibitors; 410,000 compounds, 0.13% hits; AID 624418;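 also: loss of luciferase light is scored as toxicity; potency is read from the fitted curve at half-maximal effect; % is scaled to controls: 0 for no effect and ±100 for the full control effect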
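To flag toxic compounds, the library was rerun on cells for 24 hr at 37 deg C and 5% CO2. Viability-linked luminescence was captured 12 min after adding luciferase detection reagent.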
GLP-1R agonist = agonists of human GLP-1 receptor; P43220; HEK293 GLP-1R CRE-luciferase, luminescence, 4-6 h; cells express a hypersensitive GLP-1R form; Potency, µM (series often up to 45.6 µM), inactives show top-dose activation, actives largely listed as activators; 380,000 compounds, 0.007% hits; AID 624172; also: potency is read from the fitted curve at half-maximal effect; % of control where 0% means no effect
uPA generation = inhibitors of cell surface uPA generation | 330,000 compounds, 0.31% hits | AID 540303 | Potency, µM (highest dose often 38.3 µM), for the others: at the top dose activity change, negative = inhibition, actives largely listed as inhibitors | cell surface uPA generation assay, qHTS; active = well fitted inhibition curve with a large enough effect; inconclusive = small, poorly fitted or top-dose-only effect; inactive = no such curve, though single readings can be large or run the other way; tested in mouse RAW 264.7 cells; also: potency is read from the fitted curve at half-maximal effect; % is scaled to controls: 0 for no effect and ±100 for the full control effect; nearly all actives have a fitted effect of over 55% in size
MmCpn inh = inhibitors of Methanococcus maripaludis chaperonin TRiC (MmCpn); purified Mm-Cpn ATPase, ADP Transcreener TR-FRET; Potency, µM (highest dose often 76.9 µM), inactives show top-dose activity, negative = inhibition, usual class: inhibitors; 330,000 compounds, 0.031% hits; AID 504842; also: potency is read from the fitted curve at half-maximal effect; % is scaled to controls: 0 for no effect and ±100 for the full control effect; nearly all actives have a fitted effect of over 80% in size
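ATPase turnover read by TR-FRET ADP competition (Eu cryptate antibody/ADP-d2, 665/590 nm): 10uM ATP final, 25nM Mm-CPN final, 30 min 37degC after 10-min compound preincubation, pH 7.4 Tris/KCl/MgCl2/DTT buffer.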
* marks the source's active call; other numbers are inactive results; ? = inconclusive; . = no result shown. A selection: hits, their analogues and other compounds. The true share with any hit is near 2.2%. Unless noted, calls follow the shape of the dose curve; as a rule, active = well fitted curve in the direction sought with a large enough effect; inconclusive = small, poorly fitted or top-dose-only effect, or another doubt; inactive = no such curve, though single readings can be large; an effect the other way counts as inactive or inconclusive.

SMILES | GLP1R inv ag | CCT modulator | GLP1R cytotox | GLP-1R agonist | uPA generation | MmCpn inh
CCN(C(=O)c1nn(-c2ccc(OC)c(Cl)c2)c(=O)c2c1c1ccccc1n2C)c1cc(OC)ccc1OC | -8% | . | 0% | . | . | .
O=C(NCCCN1CCOCC1)c1ccc2c(c1)N(Cc1c(F)cccc1Cl)C(=O)c1ccccc1S2 | ? | 0 | -8% | 1% | 4.5µM* | -4%
CCC(NC(=O)CNC(=O)c1ccc2c(c1)OCO2)c1ccc(Br)cc1 (centres undefined) | 13µM* | 0 | 0% | -11% | 15% | 1%
Cc1nnc(NC(=O)c2ccc3ccccc3c2)o1 | 11µM* | -1 | -18% | 2% | -6% | 0%
Cc1ccc(C2N(c3ccc(Cl)cc3)C(=O)N3CCCN23)cc1 (centres undefined) | 10µM* | 0 | -8% | 8% | -1% | -2%
Cc1ccc(CN(Cc2ccco2)C(=O)COc2ccc(Cl)cc2Cl)cc1 | ? | . | 7% | . | . | .
CC12CCC(=O)N1C(C(=O)Nc1nc3ccc(S(C)(=O)=O)cc3s1)CS2 (centres undefined) | 14% | 0 | -4% | 4% | -5% | -1%
COc1ccc(S(=O)(=O)NCCc2cn3ccsc3n2)cc1OC | 16% | . | -14% | . | . | .
Cc1ccc(Cn2c(CO)cnc2SCC(=O)Nc2ccc(C)c(Cl)c2)cc1 | 13µM* | . | -6% | . | . | .
CC(C)c1nc2ccc(C(=O)NCCCN3CCN(c4ccc(F)cc4)CC3)cc2o1 | ? | . | -8% | . | . | .
CCc1ccc2[nH]c(=O)c(CN(Cc3ccccc3)C(=O)Nc3ccccc3OC)cc2c1 | 3.5µM* | -1 | ? | 11% | . | 1%
Cc1ncsc1CCSc1nc2ccccc2c(=O)n1C | 0% | 2 | 8% | 11µM* | -12% | 2%
O=C1CCSC2(C(=O)N(Cc3ccccc3)c3ccccc32)N1c1ccccc1 (centres undefined) | 11µM* | . | 7% | . | . | .
Cc1ccc(Cn2ccsc2=NC(=O)CCl)cc1 | 10µM* | -8 | -40% | 20% | 2µM* | -1%
O=C(Oc1ccccc1)c1ccccc1C(=O)Oc1ccccc1 | ? | 2 | -12% | 16% | -24% | .
CCOc1ccc(C(=O)Nc2cc(C)ccn2)cc1 | 4µM* | -1 | 4% | -3% | -19% | 2%
CCOc1ccccc1OCCn1nnc2ccccc21 | 2% | -2 | 10% | 3% | -3% | 3%
CN(C)S(=O)(=O)c1cccc(NC(=O)c2ccc(COc3ccccc3)cc2)c1 | 10µM* | 0 | -8% | 9% | -8% | -9%
Cc1ccc(NS(=O)(=O)c2ccc(OCC(=O)Nc3cccc([N+](=O)[O-])c3)c(C)c2)cc1 | 10µM* | -1 | -23% | -1% | . | 2%
CCOc1cc(-c2ccc(OC(=O)c3ccc(C)cc3)c(OC)c2)cc(=O)c2c(C)oc(C)c12 | ? | . | -8% | . | . | .
Cc1ccc(/C=C/C(=O)N2CCC(c3nc4ccccc4o3)CC2)cc1 | 30% | . | 0% | . | . | .
Cc1cccc(C)c1Nc1c(-c2ccccn2)nc2ccccn12 | ? | 1 | ? | -3% | 4.5µM* | 2%
O=C(O)c1ccc(/C=C2/SC(=S)N(Cc3ccccc3)C2=O)cc1 | -18% | 3 | -4% | 9% | -4% | -1%
Cc1ccc(Nc2nc(-c3ccc(S(=O)(=O)N4CCCC4)cc3)cs2)cc1C | ? | -1 | -33% | 3% | . | -15%
FC(F)(F)c1cc(Nc2ccccc2)nc(-c2ccccn2)n1 | 3.5µM* | 2 | ? | 14% | -13% | -2%
